Platelet DG rel – modulates dense granule release in human platelets. human platelet-rich plasma, SFLLRN dense granule ATP release, luminescence. inhibition, %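 (compounds screened at 7.5 µM in platelet-rich plasma)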. 0.22% of 300,000 active;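 active = mean replicate score, as percent of positive control, at or above 50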
PPC-1+TRAIL kill – PPC-1 cancer cell killing with TRAIL present; PPC-1 cells + TRAIL, ATPLite viability luminescence; cell killing (% activity), % at 4 µM or 5 µM; 0.41% of 220,000 active; AID 1443;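 active = cell killing above 50% in the first pass at 4 µM, then a duplicate retest at 5 µM averaging 50% or more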;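 note: plate controls were cells with TRAIL plus DMSO for no effect and medium-only wells lacking cells for full effect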
HSP90 refold inh – HSP90 refolding inhibition in rabbit reticulocyte lysate; luciferase refolding luminescence, 3 h; inhibition, % at 5.6 µM; 0.91% of 290,000 active;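 active = inhibition above the screen-wide mean plus 3 SD, computed separately per campaign, cut at about 16% in these data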;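 note: 0% = DMSO wells and 100% = 60 µM geldanamycin wells; inhibitors lower the luminescence because luciferase stays unfolded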
TWEAK-Fn14 inh – inhibitors of TWEAK-Fn14 interaction signaling; TWEAK-stimulated Fn14 reporter cells, luciferase luminescence, 8 h; inhibition, % at 10 µM; 2% of 360,000 active; AID 1159606; in the data active = inhibition above about 50%
TRAIL sens C8 – sensitizes caspase-8 expressing cells to TRAIL | NB7+C8 cells + TRAIL, ATPlite viability luminescence | inhibition (viability loss, TRAIL sensitization), % at 10 µM | 1% of 360,000 active;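 active = compounds causing at least 50% loss of cell viability in the single-dose screen, relative to plate controls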
TROY signal inh – inhibitors of TROY-dependent NF-kB signaling | AID 1347056 | Q293 LMP1-TROYcd NF-kB luciferase reporter, 4 h | 0.98% of 360,000 active | inhibition, % at 10 µM;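 active = compounds whose plate-normalised and pattern-corrected inhibition of the luciferase reporter signal at the single screening dose is 50% or more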
PPC1 cytotox – PPC-1 cell cytotoxicity; shares compounds with PPC-1+TRAIL kill; PPC-1 viability, ATPlite luminescence, overnight; cytotoxicity, % at 5 µM; 50% of 1,200 active; AID 1447;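 active = reconfirmed compounds whose average cytotoxicity reaches 50% or more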;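 note: 0% = DMSO-treated cells and 100% = wells holding medium but no cells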
HSP90 inh confirm – HSP90 inhibition, confirmation assay; shares compounds with HSP90 refold inh; rabbit reticulocyte lysate, luciferase refolding luminescence, 3 h; inhibition, % at 5.9 µM; 64% of 2,300 active; AID 1846; in the data active = inhibition above about 18%;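 note: 0% = vehicle wells and 100% = reference inhibitor wells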
FLuc counter – counter-screen for HSP90 inhibitors: inhibitors of firefly luciferase | inhibition, % at 5.9 µM | shares compounds with HSP90 refold inh | 48% of 2,300 active | purified native firefly luciferase, luminescence;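 active = inhibition above the mean inhibition of all tested sample wells plus 3 SD, cut at about 10% in these data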;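 note: 0% = DMSO with luciferase and 100% = wells lacking luciferase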
Target sequence (P08659 whole entry, looked up): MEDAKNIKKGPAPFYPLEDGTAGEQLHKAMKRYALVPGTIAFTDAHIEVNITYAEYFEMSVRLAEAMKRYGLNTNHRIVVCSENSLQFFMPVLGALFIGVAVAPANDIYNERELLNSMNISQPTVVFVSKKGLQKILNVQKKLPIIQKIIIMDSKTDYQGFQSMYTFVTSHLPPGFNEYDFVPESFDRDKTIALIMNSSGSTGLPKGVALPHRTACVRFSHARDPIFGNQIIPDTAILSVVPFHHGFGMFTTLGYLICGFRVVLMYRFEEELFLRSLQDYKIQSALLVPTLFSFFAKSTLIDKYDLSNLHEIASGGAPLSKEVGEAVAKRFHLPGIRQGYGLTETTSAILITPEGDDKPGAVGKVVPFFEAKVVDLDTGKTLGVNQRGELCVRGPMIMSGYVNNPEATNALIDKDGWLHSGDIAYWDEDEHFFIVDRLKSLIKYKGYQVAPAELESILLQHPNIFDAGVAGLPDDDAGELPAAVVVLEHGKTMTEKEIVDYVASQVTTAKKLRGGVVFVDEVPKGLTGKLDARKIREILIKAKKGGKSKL
Numbers without * were called inactive; / = no result given. Most compounds without a hit are left out; they make up all but 3.5% or so of the library.

SMILES	Platelet DG rel	PPC-1+TRAIL kill	HSP90 refold inh	TWEAK-Fn14 inh	TRAIL sens C8	TROY signal inh	PPC1 cytotox	HSP90 inh confirm	FLuc counter
Cc1nc(-c2ccc(NC(=O)c3ccccc3)cc2)cs1	30.5	64.3*	20.6*	67.8*	75.9*	19.1	61.3*	39.6*	27.9*
COC(=O)C1C(=O)c2c([nH]c(C(=O)OCCOC(C)C)c2C)CC1C (stereo not drawn)	-19.9	-9.4	8.3	/	/	/	-2.1	/	/
CN1CCN(CCCNC(=O)c2nnc(Cc3c(F)cccc3Cl)o2)CC1	-2.3	6.7	6.2	20.3	3.0	-37.2	15.7	/	/
Cc1ccc(C(=O)n2c(N)nc3ccccc32)cc1	31.1	92.2*	59.7*	99.3*	95.2*	72.8*	92.8*	88.7*	83.0*
Nc1ccc2nc(-c3ccccc3)sc2c1	64.0*	68.5*	36.9*	90.5*	76.0*	21.8	68.3*	72.2*	67.7*
Cc1ccc2nc(NC(=O)CSc3nncc(=O)n3N)sc2c1	-21.2	-11.6	2.5	-6.1	3.0	-38.9	/	/	/
O=C(/C=C/c1cccs1)c1ccc(N2CCOCC2)cc1	31.7	63.5*	31.3*	88.6*	76.2*	74.7*	65.3*	58.4*	68.6*
Cc1ccc2nc(-c3ccc(N)cc3)sc2c1	23.5	80.8*	49.7*	26.4	83.5*	-4.3	81.6*	69.0*	66.4*
Cc1ccc(CNc2nc3ccccc3s2)s1	4.7	74.5*	35.9*	80.0*	78.3*	41.0	74.7*	67.9*	61.1*
O=C1C(=C2SCCCS2)CC/C1=C\c1ccc(F)cc1	-23.6	90.2*	53.8*	104.0*	84.2*	86.1*	89.5*	92.5*	86.2*
CCOC(=O)c1cn[nH]c1NC(=S)Nc1ccc(OC)cc1	3.1	60.1*	64.7*	76.1*	67.1*	61.7*	59.4*	65.4*	61.6*
CCc1ccc(NC(=O)c2n[nH]c(=O)c3ccccc23)cc1	1.4	10.8	-0.4	-21.8	4.3	-25.6	/	/	/
Cc1csc(NC(=O)c2ccc(N3CCCC3=O)cc2)n1	43.8	56.0*	42.2*	90.3*	70.6*	69.7*	53.4*	77.0*	68.3*
Cc1ccc(-n2[nH]c(=O)c(-c3ccccn3)c2C)cc1	5.9	46.4	69.6*	100.7*	60.7*	80.7*	50.9*	81.3*	75.7*
CCc1nnc(NC(=O)c2cc3c(s2)CCCCC3)s1	-6.7	/	1.1	19.9	38.1	-10.7	/	/	/
COc1cccc(CNc2cccc3cccnc23)c1O	-4.1	-1.9	20.3*	31.0	4.8	8.1	9.3	-11.1	-30.2
CCOC(=O)C1=C(CSc2nc(-c3ccncc3)ccc2C#N)OC(N)=C(C#N)C1c1ccc(OC)cc1 (stereo not drawn)	10.2	-12.2	-0.7	-37.0	-1.3	-6.9	-21.9	/	/
CS(=O)(=O)c1ccc2nc(NC(=O)c3cccs3)sc2c1	/	75.2*	18.4*	69.0*	80.7*	34.1	76.1*	36.7*	23.0*
COc1ccc(/C=C/c2c([N+](=O)[O-])c(=O)n(C)c(=O)n2C)cc1OC	-1.2	-14.0	1.4	-15.6	-12.6	-9.3	/	/	/
Clc1cccc(-c2nc(-c3ccccn3)no2)c1	21.6	70.1*	57.4*	97.2*	77.3*	69.8*	66.3*	81.9*	75.7*
COc1cccc(-c2cc(C(=O)Nc3cccc(O)c3)no2)c1	21.9	55.8*	17.5*	65.8*	69.8*	44.0	54.6*	64.3*	57.4*
O=C(Nc1ccccc1OC(F)F)c1ccccc1	3.4	24.7	0.3	3.0	-5.7	19.3	/	/	/
CN(C)S(=O)(=O)c1ccc(C(=O)Nc2cccc(C(=O)O)c2)cc1	-6.8	5.8	2.8	-4.6	1.8	-13.8	-6.8	/	/
CC(=O)N[C@@H](Cc1c[nH]c2ccccc12)C(=O)OCC(=O)Nc1cc(C)on1	/	/	/	-5.2	-7.0	10.2	/	/	/
Cc1csc(NC(=O)c2cc3c(s2)CCCC3)n1	/	66.5*	35.1*	71.1*	77.6*	34.7	69.4*	49.8*	49.5*
SMILES	Platelet DG rel	PPC-1+TRAIL kill	HSP90 refold inh	TWEAK-Fn14 inh	TRAIL sens C8	TROY signal inh	PPC1 cytotox	HSP90 inh confirm	FLuc counter
COc1ccc2[nH]c(C(=O)O)c(CCC(=O)O)c2c1	-0.9	1.1	-2.4	-6.3	-9.1	10.1	13.9	/	/
O=C(Nc1nc2ccccc2[nH]1)c1ccc(F)cc1	9.8	72.5*	34.8*	69.1*	82.7*	10.3	71.8*	57.4*	43.6*
CCCCN(CCCC)CCNC(=O)c1cn(C)c2ccc(S(=O)(=O)N3CCCC3)cc2c1=O	-1.7	/	-2.6	7.0	-11.4	-6.5	/	/	/
Cc1ccc(CN=c2c([N+](=O)[O-])nn(-c3cccc(Cl)c3)n2O)cc1	-1.4	20.3	0.1	2.3	0.0	-17.2	/	/	/
COc1cccc(C(=O)Nc2ccc(-c3nc4ccccc4o3)c(O)c2)c1	-0.1	27.1	-2.2	6.2	10.1	21.3	/	/	/
COc1cc(Br)c(S(=O)(=O)Nc2c(C)n(C)n(-c3ccccc3)c2=O)cc1OC	-4.0	5.2	-0.5	-17.4	-4.9	-5.0	5.5	/	/
CCOc1ccc(OCC(=O)Nc2nccs2)cc1	69.0*	47.1	54.0*	84.9*	65.6*	64.7*	51.5*	77.3*	69.8*
CN(C(=O)/C=C/c1ccccc1)C1CCCCC1	-6.5	/	/	-21.8	10.6	-24.1	/	/	/
c1ccc(-c2cn3c4c(sc3n2)CCCC4)cc1	0.7	82.0*	33.4*	89.2*	84.6*	72.2*	83.0*	82.8*	80.3*
CCOC(=O)C(=N/O)/C(C)=N/NC(=O)C(=O)Nc1cc(Cl)ccc1Cl	1.8	3.0	-4.7	-17.6	6.0	-0.3	/	/	/
Cc1ccnc(SC2CC(=O)N(c3ccc(Cl)cc3)C2=O)n1 (stereo not drawn)	-1.8	/	-0.6	3.0	-3.2	5.3	/	/	/
COc1ccc(Cc2c(-c3cccc(Cl)c3)nc3cc(C)c(Br)c(C)n23)c(C)c1	/	/	/	7.4	4.1	-14.7	/	/	/
COc1ccc(C(=O)Nn2c(SCC(=O)NCc3ccco3)nc3ccccc3c2=O)cc1	8.7	34.1	55.6*	87.9*	33.4	80.0*	35.4	64.9*	64.8*
Cc1cc(C(=O)Cn2nnc3ccccc3c2=O)c(C)n1-c1ccccc1F	-2.1	69.1*	61.6*	73.1*	81.1*	81.8*	69.6*	70.1*	54.3*
Cc1ccc(-c2nnn(CC(=O)N(C)C3CCCCC3)n2)o1	-6.9	1.6	-4.6	-12.9	2.4	15.4	/	/	/
O=C(Nc1nc2ccccc2[nH]1)c1cc(F)cc(F)c1	9.5	/	6.5	-6.3	41.0	-7.8	/	/	/
COc1cc2cnc(-c3ccccc3)cc2cc1OC	/	/	/	-32.4	6.8	-55.0	/	/	/
Cc1cc(C)c2c(N)c(C(=O)Nc3ncc(C)s3)sc2n1	/	96.0*	70.2*	79.0*	94.0*	4.7	95.9*	91.6*	87.5*
